Screening results deposited in PubChem BioAssay by several laboratories.
Mcl1-Noxa inh: disrupts binding of human Mcl-1 to Noxa peptide | Q07820 | TR-FRET Mcl-1/Noxa peptide binding, 2 h | inhibition, % at 21.7 µM | hit rate 1.5% among 220,000 | AID 1022;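 active = compounds that cut the protein-peptide binding signal by more than 50% relative to plate controls in a single-dose test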;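 also: His-tagged Mcl-1 with rhodamine Noxa BH3 peptide and terbium anti-His antibody; 0% = Mcl-1 plus Noxa peptide wells and 100% = peptide-only wells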
GLD-1 RNA inh: GLD-1-TGE RNA interaction inhibition (C. elegans); purified GLD-1 + fluorescein TGE RNA, fluorescence polarization; AID 2280; hit rate 0.44% among 320,000; inhibition, % at 5.96 µM;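 active = percent inhibition above a per-plate cutoff, the plate mean of test compounds plus 3 SD, cut at about 30% in these data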;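 also: 0% = DMSO wells with GLD-1 and probe and 100% = wells lacking GLD-1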
Target sequence (Q17339 whole entry, looked up): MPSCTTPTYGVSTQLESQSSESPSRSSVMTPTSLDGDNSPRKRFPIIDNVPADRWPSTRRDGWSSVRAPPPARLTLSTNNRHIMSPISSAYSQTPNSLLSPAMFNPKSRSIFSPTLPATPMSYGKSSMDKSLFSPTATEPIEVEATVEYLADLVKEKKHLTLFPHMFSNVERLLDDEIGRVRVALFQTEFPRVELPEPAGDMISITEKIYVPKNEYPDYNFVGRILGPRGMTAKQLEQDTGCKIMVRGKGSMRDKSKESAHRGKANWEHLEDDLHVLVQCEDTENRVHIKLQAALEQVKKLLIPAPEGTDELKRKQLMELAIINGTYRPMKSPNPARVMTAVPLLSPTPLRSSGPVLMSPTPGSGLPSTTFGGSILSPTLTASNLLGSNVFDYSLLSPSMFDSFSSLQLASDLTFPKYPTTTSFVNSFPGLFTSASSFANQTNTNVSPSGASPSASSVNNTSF
MCL1-BIM inh: MCL1-BIM-BH3 interaction inhibition (human). GST-MCL1 / FITC-Bim-BH3 fluorescence polarization. inhibition, % at 10.9 µM. hit rate 0.68% among 320,000. AID 2057. Q07820;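 active = inhibition above the mean inhibition of all tested compounds plus 3 SD, set per campaign, cut at about 40% in these data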;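 also: 0% = DMSO wells and 100% = unlabeled Bim-BH3 peptide control; higher means more loss of mP so more displacement of Bim peptide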
BCLXL inh: inhibitors of human Bcl-xL. hit rate 0.7% among 320,000. AID 2129. inhibition, % at 10.9 µM. GST-Bcl-xL / FITC-Bim BH3 peptide fluorescence polarization. Q07817;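 active = inhibition above the mean of all tested compounds plus 3 SD, cutoff set per campaign, cut at about 30% in these data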;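 also: 0% = DMSO wells and 100% = unlabeled Bim-BH3 peptide competitor; inhibitors lower millipolarization by displacing the labeled peptide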
Target sequence (Q07817 whole entry, looked up): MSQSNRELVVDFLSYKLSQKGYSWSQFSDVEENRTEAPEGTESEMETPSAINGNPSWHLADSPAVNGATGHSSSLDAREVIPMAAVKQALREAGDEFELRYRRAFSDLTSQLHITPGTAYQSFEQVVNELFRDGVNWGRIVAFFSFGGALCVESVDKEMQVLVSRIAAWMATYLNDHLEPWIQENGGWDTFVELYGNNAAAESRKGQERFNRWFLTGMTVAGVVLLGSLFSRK
Bim-Mcl-1: disrupts Bim peptide binding to human Mcl-1. Q07820. Bead-based flow cytometry, Bim peptide-Mcl-1 binding. inhibition, % at 10 µM. hit rate 0.1% among 190,000. AID 1009; in the data active = inhibition above about 40%;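 also: 0% = no compound tracer wells and 100% = peptide blocker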
Mcl1 Bid PPI: disrupts binding of human Mcl-1 to Bid peptide. Q07820. TR-FRET Mcl-1/Bid-Dy647 peptide binding, 1536-well. inhibition, % at 21.7 µM. hit rate 0.97% among 220,000;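 active = compounds that cut the binding signal by more than half at the single screening dose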;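 also: His-tagged Mcl-1 with europium anti-His antibody binding Bid BH3 peptide; 0% = Mcl-1 plus peptide wells and 100% = peptide-only wells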
* = called active by the depositor; / = no result given; ! = repeats disagree. The list is not random: actives were taken first. Their share in the collection is about 2.3%.

SMILES | Mcl1-Noxa inh | GLD-1 RNA inh | MCL1-BIM inh | BCLXL inh | Bim-Mcl-1 | Mcl1 Bid PPI
O=C(NCCCO)c1ccc2nc(-c3ccco3)c(-c3ccco3)nc2c1 | 91* | / | / | / | 18 | -19
O=c1c(O)c(-c2ccc(O)cc2O)oc2cc(O)cc(O)c12 | 103* | / | / | / | 3 | -42
O=c1c2c3nc4ccccc4nc3n(Cc3ccccc3)c2ncn1Cc1ccco1 | 73* | / | / | / | 4 | 2
CSc1ccc(/C=C(/NC(=O)c2ccco2)C(=O)N2CCCCC2)cc1 | / | 7 | -5 | 2 | / | /
Cc1c2cnn(CC(=O)Nc3c(F)c(F)cc(F)c3F)c(=O)c2c(C)n1Cc1ccccc1F | 49 | 3 | 41* | 35* | -6 | -57
CCOC(=O)c1c(/N=C/c2ccccc2O)sc2c1CCC2 | 12 | -1 | 10 | 9 | 25 | -26
CC(=O)Nc1ccc(NC(=O)CSc2ccc3nnc(-c4cccnc4)n3n2)cc1 | / | 0 | 8 | 12 | / | /
O=C(N/N=C/c1ccc(OC(=O)c2ccc([N+](=O)[O-])cc2)cc1)c1cccnc1 | / | 2 | 8 | 9 | / | /
O=C(Cn1cnc2scc(-c3ccccc3)c2c1=O)NCc1ccco1 | 51* | 3 | 8 | 7 | -3 | -59
Cc1cc(=O)cc(C)n1-c1ccc(Br)cc1 | -1 | 88* | -5 | -4 | -2 | -6
CC(=O)Nc1ccc(S(=O)(=O)NCc2ccccn2)cc1 | 4 | 1 | -3 | 1 | 0 | 91*
CSc1ccccc1NC(=O)c1cc2ncc(Br)cn2n1 | 59* | -4 | 12 | 4 | -1 | -19
C=CCn1c(SCC(=O)Nc2cccc(S(N)(=O)=O)c2)nc2sc(C)c(C)c2c1=O | / | 1 | / | / | / | /
COc1ccccc1OCCCC(=O)Nc1ccc(N2CCOCC2)cc1 | 11 | 6 | 8 | 4 | 1 | -45
Cc1ccc(C2=NC(=O)/C(=C/c3cc(O)c(O)c(Br)c3)S2)cc1 | 95* | / | / | / | 1 | -4
CCN(CC)c1ccc(NC(=O)CCCOc2cccc(C)c2)cc1 | 77* | / | / | / | 1 | -49
COc1cc(O)c(C(=O)/C=C/c2ccccc2)c(OC)c1 | 20 | 8 | 1 | 2 | / | -50
CCOC(=O)[C@H]1[C@H]2COc3ccccc3[C@@H]2N2C(=O)CN(Cc3ccc(C)cc3)C(=O)[C@@]12C | / | 91* | / | / | / | /
COc1ccccc1C(=O)N=Nc1c(O)[nH]c2ccc([N+](=O)[O-])cc12 | 78* | / | / | / | 26 | -10
O=C(COC(=O)C12CC3CC(CC(Cl)(C3)C1)C2)Nc1ccccc1 | / | 8 | / | / | / | /
COc1ccc(NS(=O)(=O)c2cc(OC)ccc2OC)cc1 | / | -2 | 4 | 37* | / | /
CCCCCCOC(=O)C(C#N)c1nc2ccccc2nc1N1CCN(C)CC1 (stereo not drawn) | 53* | 11 | 18 | 16 | -1 | -14
COc1ccc(S(=O)(=O)N(C)C[C@H]2Oc3c(NC(=O)Nc4c(C)noc4C)cccc3C(=O)N([C@@H](C)CO)C[C@H]2C)cc1 | / | -1 | / | / | / | /
COc1cc(C2C(C#N)=C(N)Oc3cc(C)oc(=O)c32)cc(OC)c1OC (stereo not drawn) | -5 | 4 | -3 | 0 | / | 6
C=CCn1c(C)cc(C2=NNC(=NC(C)(C)C)SC2)c1C | 29 | -1 | 9 | 4 | -6 | 21
SMILES | Mcl1-Noxa inh | GLD-1 RNA inh | MCL1-BIM inh | BCLXL inh | Bim-Mcl-1 | Mcl1 Bid PPI
COc1cc(/C=C2\SC(c3ccc(C)cc3)=NC2=O)cc(OC)c1O | 51* | -10 | -98 | -53 | -3 | -23
CCn1c2ccccc2c2cc(NC(=O)CNCc3ccccc3OC)ccc21 | / | 6 | 2 | 4 | / | /
O=S(=O)(Nc1nccs1)c1ccc(Nc2nnc(-c3ccccc3)c3ccccc23)cc1 | 68* | 6 | -5 | 4 | -5 | 16
Cc1ccc(S(=O)(=O)NNc2ccccc2)cc1 | 19 | 5 | 14 | 9 | -2 | 64*
CC(CCc1ccccc1)NC(=O)COC(=O)c1ccc(NC(N)=O)cc1 (stereo not drawn) | / | 1 | 0 | 1 | / | /
OCC1CCCN(c2nc(CN3CCCCC3)nc3scc(-c4ccccc4)c23)C1 (stereo not drawn) | 1 | -3 | 10 | 1 | -2 | 97*
CCOc1cccc(C(=O)Nc2ccc(N(CC)CC)cc2)c1 | 65* | 2 | 6 | 7 | 0 | -30
O=C(CN1CCc2cc3c(cc2C1)OCCCO3)Nc1c(F)cccc1F | / | 2 | 5 | 1 | / | /
CS(=O)(=O)c1[nH]nc(-c2ccccc2Cl)c1C#N | 1 | -2 | 5 | 3 | / | 15
O=C(c1ccco1)N(c1ccccn1)c1ccccn1 | -10 | -4 | 7 | 4 | -2 | 0
COc1ccc2[nH]c3c(=O)n(Cc4ccc(C(=O)N5CCCCCC5)cc4)c(=S)[nH]c3c2c1 | 60* | 4 | -3 | -13 | -3 | -10
Cc1cnc(C(=O)OCC(=O)Nc2cc(-c3ccccc3)nn2-c2ccccc2)cn1 | / | 5 | -5 | -1 | / | /
Cc1ccccc1NC(=O)OCc1cccnc1Oc1ccc(Cl)cc1 | 3 | -4 | 1 | -3 | -1 | -22
COc1cccc(OC)c1C(=O)N1CCN(c2ccccn2)CC1 | 35 | 5 | 5 | 3 | 1 | 95*
COc1cc(OC)cc(C(=O)N/N=C(\C)CC(=O)Nc2ccccn2)c1 | / | -1 | 4 | 2 | / | /
Cc1ccc(S(=O)(=O)N(C)CC(O)Cn2c3ccccc3c3ccccc32)cc1 (stereo not drawn) | 7 | -5 | 8 | 1 | 0 | 72*
CCN1CC=C2C(C1)C(c1ccc(Cl)s1)C(C#N)=C(N)C2(C#N)C#N (stereo not drawn) | 19 | 76* | 114* | 102* | 8 | -25
Cc1cc(C)n(CCCNC(=O)c2ccc(C)o2)n1 | / | -2 | 3 | 2 | / | /
NC(=O)c1nn(CC(=O)Nc2ccc3c(c2)OCO3)cc1[N+](=O)[O-] | 74* | -3 | -18 | -8 | -2 | -8
CC1(NC(=O)Cc2c(F)cccc2Cl)CCS(=O)(=O)C1 (stereo not drawn) | / | 20 | / | / | / | /
O=S(=O)(NCC(c1ccc2c(c1)OCO2)N1CCOCC1)c1ccc(Br)cc1 (stereo not drawn) | / | -1 | -6 | 3 | / | /
CCn1c(SCC(=O)Nc2ccc(Br)cn2)nnc1C1CC1 | / | 5 | 10 | 6 | / | /
COc1ccc(C2=CC3=C(Br)C(=O)C(C)(OC(=O)C4CCCC4)C(=O)C3=CO2)cc1 (stereo not drawn) | 27 | 9 | 42* | 31* | / | -44
CCC(CC)c1nnc(NC(=O)c2cccc(S(=O)(=O)N3CCOCC3)c2)s1 | / | 7 | / | / | / | /
CC(C)OCCCNC(=O)c1cn(C)c2ccc(S(=O)(=O)N3CCCC3)cc2c1=O | / | -2 | 3 | 5 | / | /
O=C(NCC(c1cccnc1)N1CCOCC1)c1cccc(Cl)c1 (stereo not drawn) | 10 | 5 | 0 | 0 | -3 | 57*
